For part of these data: Results with a measured potency or affinity are listed apart.
Columns and labels:
Staphylococcus aureus = assay: Antibacterial activity against Staphylococcus aureus MRSA ATCC 43300 (CO-ADD:GP_020); MIC in CAMBH media using NBS plates, by Resazurin F(560/590); assay type: functional; conditions: Concentration 20 uM, ASSAY_TEST Inhibition of Bacterial Growth, detection method Resazurin, Fluorescence (ex560/em590), MEDIA CAMHB, plate type 384well, CORNING #3640, time 18 hr
Acinetobacter baumannii = assay: Antibacterial activity against Acinetobacter baumannii ATCC 19606 (CO-ADD:GN_034); MIC in CAMBH media using NBS plates, by Resazurin F(560/590); assay type: functional; conditions: Concentration 20 uM, ASSAY_TEST Inhibition of Bacterial Growth, detection method Resazurin, Fluorescence (ex560/em590), MEDIA CAMHB, plate type 384well, CORNING #3640, time 18 hr
Escherichia coli = assay: Antibacterial activity against Escherichia coli ATCC 25922 (CO-ADD:GN_001); MIC in CAMBH media using NBS plates, by Resazurin F(560/590); assay type: functional; conditions: Concentration 20 uM, ASSAY_TEST Inhibition of Bacterial Growth, detection method Resazurin, Fluorescence (ex560/em590), MEDIA CAMHB, plate type 384well, CORNING #3640, time 18 hr
Klebsiella pneumoniae = conditions: Concentration 20 uM; ASSAY_TEST Inhibition of Bacterial Growth; detection method Absorption (OD600); MEDIA CAMHB; plate type 384well; NBS; CORNING #3640; time 18 hr
Candida albicans = conditions: 20 µM
Cryptococcus neoformans = conditions: Concentration 20 uM; ASSAY_TEST Inhibition of Fungal Growth; detection method Resazurin; Absorption (OD600-OD570); plate type 384well; NBS; CORNING #3640

SMILES | Inhibition (Staphylococcus aureus) [%] | Inhibition (Acinetobacter baumannii) [%] | Inhibition (Escherichia coli) [%] | Inhibition (Klebsiella pneumoniae) [%] | Inhibition (Candida albicans) [%] | Inhibition (Cryptococcus neoformans) [%]
c1ccc(-c2ccc3c(c2)NCCN3)cc1 | 0.03 | -10.39 | 5.22 | 8.37 | -1.02 | 1.51
Nc1ccc(NC(=O)Nc2ccc(N)cc2)cc1 | -0.09 | -11.79 | 5.61 | 0.94 | -2.34 | -9.22
COc1ccc2[nH]c(-c3ccccc3)cc2c1 | 9.9 | 3.58 | 0.95 | 16.65 | 6.65 | -9.39
Brc1ccc(-c2csc(Nc3nc(-c4ccc(Br)cc4)cs3)n2)cc1 | 27.27 | -8.44 | 9.62 | 1.43 | 3.84 | 3.42
N#Cc1cnn2ccn(C3OC(CO)C(O)C3O)c12 (stereo unspecified) | 2.98 | -3.63 | 8.76 | 13.94 | 4.75 | -11.71
CN(C)S(=O)(=O)Nc1ccccn1 | 6.72 | 9.21 | -0.96 | 17.6 | 5.95 | -3.86
CC(=O)OC1COC(OC(C)=O)CO1 (stereo unspecified) | -14.46 | -1.98 | -12.48 | 0.6 | -0.61 | 10.42
CCOC(=O)C1CC(C)=C(C)CC1C(=O)O (stereo unspecified) | -6.63 | 13.31 | 5.04 | 7.81 | 6.96 | -10.63
CCOCCc1c(O)nc(SC)nc1O | -2.52 | -10.74 | 0.79 | 7.34 | 2.01 | -12.26
c1ccc(-c2ccc(-c3nccc4ccccc34)[nH]2)cc1 | -4.96 | -13.85 | 6.1 | 4.74 | 14 | -7.81
Nc1ccc(SCc2nc3cccc4c3n2CCC4)cc1 | 3.62 | -8.53 | 10.5 | 16.5 | -0.32 | -14.91
CC(=O)NS(=O)(=O)c1ccc2sc(C)nc2c1 | 3.75 | -11.67 | 8.35 | 5.23 | 3.43 | -4.98
CC(C)(C)c1ccc(C(=O)N2CCOC23CCCCC3)cc1 | 6.69 | 7.06 | 4.56 | 2.74 | 2.86 | -8.62
CCS(=O)(=O)C1C(=O)N(C)C(S(=O)(=O)CC)C(=O)N1C (stereo unspecified) | 23.63 | 9.14 | 3.65 | 7.03 | 1.37 | -11.73
Cc1cc(-n2cnc3c(O)ncnc32)ccc1N | 0.18 | -17.95 | 5.61 | 1.65 | 1.13 | -8.1
CN(NC(=O)C(=O)NCc1ccco1)C(=O)NC1CCCCC1 | 1.27 | 11.61 | -11.28 | 10.63 | 4.23 | 3.93
Cc1cc2cc3c(=O)[nH]c(=O)cc-3n(CC(O)C(O)C(O)CO)c2cc1C (stereo unspecified) | 10.31 | 8.52 | -0.29 | 10.28 | -1.58 | -7.62
Oc1ccnc2c(Cl)cccc12 | 7.28 | 2.93 | -8.1 | 5.9 | 3.54 | 14.14
O=C(NC(=S)Nc1ccccn1)c1ccccc1 | -7.14 | -16.09 | 5.5 | 8.04 | 10.1 | -15.94
Cc1ccc(Cl)cc1NC(=O)c1cc2ccccc2cc1O | 5.29 | -8.92 | 15.86 | 12.1 | 4.11 | -7.39
c1ccc(NN(Cc2ccncc2)c2ccccc2)cc1 | -5.2 | -18.1 | 6 | 7.57 | 0.97 | -6.08
COc1ccc(-c2cc3ccccc3[nH]2)cc1 | 28.13 | -0.84 | 12.2 | 0.29 | -0.93 | -13.44
CSc1nc(N)c(C(=O)Nc2ccc([N+](=O)[O-])cc2)s1 | 3.88 | 5.85 | 8.19 | 8.8 | 7.49 | -10.16

SMILES | Inhibition (Staphylococcus aureus) [%] | Inhibition (Acinetobacter baumannii) [%] | Inhibition (Escherichia coli) [%] | Inhibition (Klebsiella pneumoniae) [%] | Inhibition (Candida albicans) [%] | Inhibition (Cryptococcus neoformans) [%]
Cc1ccc(S(=O)(=O)N2CC=C(N)N2)cc1 | 16.25 | -10.87 | 9.9 | 8.77 | -1.38 | -12.82
O=C1c2ccccc2C(O)(c2ccccc2)N1c1ccncc1 (stereo unspecified) | 8.72 | -12.43 | 4.92 | 13.13 | 2.44 | -3.79
COc1ccc(Cc2nnc(SC)n2-c2ccc(F)cc2)cc1OC | 7.78 | -2.89 | 10.28 | 14.43 | 2.19 | -3.12
CC(=O)c1c(O)c(C)c(O)c2c1OC1=CC(=O)/C(=C(/C)N)C(=O)C12C (stereo unspecified) | -3.02 | 6.34 | 8.14 | 14.26 | 6.96 | -10.35
CC(=O)n1cc(C2CC(=O)OC3=C2CC(=O)C(C)(C)C3)c2ccccc21 (stereo unspecified) | 13.95 | 4.13 | 1.01 | 11.94 | 2.8 | -0.61
S=C(SCc1cc(Cl)cc2c1OCOC2)N1CCSCC1 | 8.1 | -7.54 | 10.68 | 22.79 | 13.5 | 0.8
N#CC1=C(Nc2ccccc2Cl)SC(c2ccccc2O)NC1=O (stereo unspecified) | 1.74 | -8.74 | 4.44 | 12.14 | 4.82 | -3.28
CCN(CC)CCNc1c(C)nc(C#N)c(N)[n+]1[O-] | 6.23 | -9.24 | 11.24 | 8.95 | 2.9 | -16.29
Br.C=CC1CN2CCC1CC2C(O)c1ccnc2ccc(OC)cc12 (stereo unspecified) | -3.41 | 0.49 | 16.29 | 15.08 | -0.01 | 7.91
Cc1ccc2nc(Cl)cc(=O)n2c1 | 3.79 | -0.85 | -11.05 | 5.29 | 1.34 | 9.92
CCCCN1C(=O)CC2CCOC21C (stereo unspecified) | 9.16 | -12.54 | 6.99 | 9.62 | 10.6 | -12.41
Nc1ccc(NC(=O)c2ccc(C(=O)Nc3ccc(N)cc3)cc2)cc1 | 11.02 | -8.34 | 15.83 | 3.68 | 40.4 | 10.38
CCN1CCC(Nc2ccnc3cc(Cl)ccc23)CC1 | 11.96 | -0.07 | -4.98 | 16.53 | 2.51 | -6.53
CCn1c(=O)n(C)c2c(=O)n(C)c(=O)n(C)c21 | -2 | -10.53 | 11.39 | 6.07 | -0.98 | -11.25
CCC(C)NC(=O)c1cccc(C)c1 (stereo unspecified) | 27.07 | -10.03 | 12.99 | 13.06 | 3.19 | -7.62
C=CCOC(=O)/C=C\C(=O)NC(N)=O | 5.08 | -11.84 | 0.88 | 29.86 | 7.76 | 0.75
CC(C)c1cc(C(C)C)n2nc(N)nc2n1 | 6.67 | 8.95 | 5.1 | 0.39 | -0.42 | -7.51
O=c1c(-c2ccc(O)cc2)coc2cc(O)cc(O)c12 [GENISTEIN] | 3.06 | 1.42 | 2.99 | 22.48 | 6.45 | -7.01
CCCCCCCCCCCCC(NC(C)=O)(C(=O)OCC)C(=O)OCC | 14.33 | 7.7 | 5.2 | 18.57 | 7.18 | -2.7
c1ccc(CSc2nc3c[nH]cnc-3n2)cc1 | 8.72 | -4.41 | 6.08 | 8.84 | 0.41 | 13.03
CCC(C)n1c(C)cc(=O)n1C(C)CC (stereo unspecified) | 2.1 | -5.44 | -0.28 | 0.77 | -0.29 | -4.99
[O-][n+]1ccc(CC(O)(C(F)(F)F)C(F)(F)F)cc1 | -9.72 | -5.31 | -11.83 | 9.87 | 4.37 | -2.34
CC(=O)[C@H]1CC[C@H]2[C@@H]3CCC4=CC(=O)CC[C@]4(C)[C@@]3(F)[C@@H](O)C[C@]12C | 0.89 | -16.68 | 9.76 | 7.06 | 0.8 | -7.75

From ChEMBL document CHEMBL4296182, “CO-ADD screening of NIH NCI Diversity Set V”
